# Where a chain is given by its changes, count along the chain named. Over roughly 16,000 sequences, “ka relative to ugcaugu” has its median near 0.0091; the highest 2% begin near 0.032. This is one part of a sample in which the highest values are shown more often than they occur.
# T1: RBFOX1 RRM (Homo sapiens, UniProt Q9NWB1 109-208)
# T1 sequence: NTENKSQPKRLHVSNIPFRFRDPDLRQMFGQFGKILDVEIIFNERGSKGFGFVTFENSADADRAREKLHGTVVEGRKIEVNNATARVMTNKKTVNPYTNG
# B1: AAUAAUA (DNA:RNA)
# RNA: GGGAGACCGGAAUUCAGAUUGUCCAAUAAUAUUAAAUCCCGUCGUAGCCACCA
# DNA 1: CAATCTGAATTCCGGTCTCCC
# DNA 2: TGGTGGCTACGACGGGATT
# B2: GCGUGUG (DNA:RNA)
# RNA: B1 RNA with A25G, A26C, U27G, A28U, A29G, A31G
# DNA 1: CAATCTGAATTCCGGTCTCCC
# DNA 2: TGGTGGCTACGACGGGATT
# B3: UCUAACG (DNA:RNA)
# RNA: B1 RNA with A25U, A26C, U30C, A31G
# DNA 1: CAATCTGAATTCCGGTCTCCC
# DNA 2: TGGTGGCTACGACGGGATT
# B4: UCCCUGA (DNA:RNA)
# RNA: B1 RNA with A25U, A26C, U27C, A28C, A29U, U30G
# DNA 1: CAATCTGAATTCCGGTCTCCC
# DNA 2: TGGTGGCTACGACGGGATT
# B5: UCAAAGA (DNA:RNA)
# RNA: B1 RNA with A25U, A26C, U27A, U30G
# DNA 1: CAATCTGAATTCCGGTCTCCC
# DNA 2: TGGTGGCTACGACGGGATT
# B6: UGCAGCC (DNA:RNA)
# RNA: B1 RNA with A25U, A26G, U27C, A29G, U30C, A31C
# DNA 1: CAATCTGAATTCCGGTCTCCC
# DNA 2: TGGTGGCTACGACGGGATT
# B7: CGUUGGA (DNA:RNA)
# RNA: B1 RNA with A25C, A26G, A28U, A29G, U30G
# DNA 1: CAATCTGAATTCCGGTCTCCC
# DNA 2: TGGTGGCTACGACGGGATT
# B8: GGACCUA (DNA:RNA)
# RNA: B1 RNA with A25G, A26G, U27A, A28C, A29C
# DNA 1: CAATCTGAATTCCGGTCTCCC
# DNA 2: TGGTGGCTACGACGGGATT
# B9: CCGGGUC (DNA:RNA)
# RNA: B1 RNA with A25C, A26C, U27G, A28G, A29G, A31C
# DNA 1: CAATCTGAATTCCGGTCTCCC
# DNA 2: TGGTGGCTACGACGGGATT
# B10: GGGUCUU (DNA:RNA)
# RNA: B1 RNA with A25G, A26G, U27G, A28U, A29C, A31U
# DNA 1: CAATCTGAATTCCGGTCTCCC
# DNA 2: TGGTGGCTACGACGGGATT
# B11: CGGGUCU (DNA:RNA)
# RNA: GGGAGACCGGAAUUCAGAUUGUCCCGGGUCUUUAAAUCCCGUCGUAGCCACCA
# DNA 1: CAATCTGAATTCCGGTCTCCC
# DNA 2: TGGTGGCTACGACGGGATT
# B12: GGGGGUC (DNA:RNA)
# RNA: B11 RNA with C25G, U29G, C30U, U31C
# DNA 1: CAATCTGAATTCCGGTCTCCC
# DNA 2: TGGTGGCTACGACGGGATT
# B13: CGGGGUC (DNA:RNA)
# RNA: B11 RNA with U29G, C30U, U31C
# DNA 1: CAATCTGAATTCCGGTCTCCC
# DNA 2: TGGTGGCTACGACGGGATT
# B14: GGGGUCU (DNA:RNA)
# RNA: B11 RNA with C25G
# DNA 1: CAATCTGAATTCCGGTCTCCC
# DNA 2: TGGTGGCTACGACGGGATT
# B15: UACCUCU (DNA:RNA)
# RNA: B11 RNA with C25U, G26A, G27C, G28C
# DNA 1: CAATCTGAATTCCGGTCTCCC
# DNA 2: TGGTGGCTACGACGGGATT
# B16: CUGGGAG (DNA:RNA)
# RNA: B11 RNA with G26U, U29G, C30A, U31G
# DNA 1: CAATCTGAATTCCGGTCTCCC
# DNA 2: TGGTGGCTACGACGGGATT
# B17: GUUAGAA (DNA:RNA)
# RNA: B1 RNA with A25G, A26U, A29G, U30A
# DNA 1: CAATCTGAATTCCGGTCTCCC
# DNA 2: TGGTGGCTACGACGGGATT
# B18: AGUGUCU (DNA:RNA)
# RNA: B11 RNA with C25A, G27U
# DNA 1: CAATCTGAATTCCGGTCTCCC
# DNA 2: TGGTGGCTACGACGGGATT
# B19: AGAUAUU (DNA:RNA)
# RNA: B1 RNA with A26G, U27A, A28U, A31U
# DNA 1: CAATCTGAATTCCGGTCTCCC
# DNA 2: TGGTGGCTACGACGGGATT
# B20: AGUGGUA (DNA:RNA)
# RNA: B1 RNA with A26G, A28G, A29G
# DNA 1: CAATCTGAATTCCGGTCTCCC
# DNA 2: TGGTGGCTACGACGGGATT
# Target: T1, RBFOX1 RRM
# Assay: EMSA; HiTS-Eq, 1 nM pool, 10 min; buffer printed only for the single-RNA assays: 10 mM Tris pH 7.5, 150 mM NaCl, 3.4 mM EDTA, 0.001% NP-40, 30 C
# Settings: tags: His6 N-terminal (pET28a); label: 5' 32P
# Method in brief: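 Purified RbFox RRM, wild type or mutant, was incubated for 10 min in 50 µL with 1 nM of a 5′-radiolabelled RNA pool carrying 7 randomized nucleotides, whose flanks were annealed to DNA oligonucleotides, over a series of increasing protein concentrations. Unbound RNA was resolved on 8% native PAGE, cut out, reverse-transcribed, barcoded by PCR and sequenced on an Illumina HiSeq 2500. Relative association constants were derived from changes in read counts for each RNA species versus the control reaction and normalised to the cognate motif.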
row,Binder,binding signal
1,B1,0.000771 KA relative to UGCAUGU
2,B2,0.0222 KA relative to UGCAUGU
3,B3,0.00601 KA relative to UGCAUGU
4,B4,0.00782 KA relative to UGCAUGU
5,B5,0.00287 KA relative to UGCAUGU
6,B6,0.0108 KA relative to UGCAUGU
7,B7,0.00714 KA relative to UGCAUGU
8,B8,0.0035 KA relative to UGCAUGU
9,B9,0.0244 KA relative to UGCAUGU
10,B10,0.00918 KA relative to UGCAUGU
11,B11,0.0296 KA relative to UGCAUGU
12,B12,0.0306 KA relative to UGCAUGU
13,B13,0.0407 KA relative to UGCAUGU
14,B14,0.0436 KA relative to UGCAUGU
15,B15,0.00134 KA relative to UGCAUGU
16,B16,0.0142 KA relative to UGCAUGU
17,B17,0.0142 KA relative to UGCAUGU
18,B18,0.0109 KA relative to UGCAUGU
19,B19,0.00865 KA relative to UGCAUGU
20,B20,0.0144 KA relative to UGCAUGU
